ALOX12 inh: ALOX12 (human) lipoxygenase inhibition; P18054; Potency, µM (highest dose often 108 µM), inactives show top-dose activity change, negative = inhibition, usual class: inhibitors; actives 1.1% (n = 580,000); purified 12hLO, xylenol orange hydroperoxide absorbance; note: potency is the fitted concentration of half-maximal effect
Target sequence (P18054 whole entry, looked up): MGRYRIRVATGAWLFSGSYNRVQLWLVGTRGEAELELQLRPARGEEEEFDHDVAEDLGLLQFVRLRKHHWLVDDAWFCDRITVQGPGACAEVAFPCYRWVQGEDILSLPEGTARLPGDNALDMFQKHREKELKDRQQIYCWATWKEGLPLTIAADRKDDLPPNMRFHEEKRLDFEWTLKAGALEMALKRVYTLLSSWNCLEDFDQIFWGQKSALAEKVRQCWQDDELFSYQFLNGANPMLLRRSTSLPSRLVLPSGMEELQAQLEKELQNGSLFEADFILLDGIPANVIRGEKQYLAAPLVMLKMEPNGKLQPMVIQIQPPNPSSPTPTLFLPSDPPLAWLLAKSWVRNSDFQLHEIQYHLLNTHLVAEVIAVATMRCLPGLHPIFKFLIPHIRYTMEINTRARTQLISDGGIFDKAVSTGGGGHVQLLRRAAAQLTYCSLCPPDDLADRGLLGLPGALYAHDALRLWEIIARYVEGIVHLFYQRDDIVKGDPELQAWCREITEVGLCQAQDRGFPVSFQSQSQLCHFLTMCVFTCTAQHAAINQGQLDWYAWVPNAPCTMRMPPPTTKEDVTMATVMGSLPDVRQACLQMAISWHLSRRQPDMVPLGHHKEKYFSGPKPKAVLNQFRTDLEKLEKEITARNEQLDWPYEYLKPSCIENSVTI
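Hydroperoxide product was detected by ferrous iron/xylenol orange as the 573 to 405 nm absorbance ratio. Arachidonic acid at 40 uM (final) was turned over for 30 min at room temperature by 150 nM human 12hLO, pH 7.0 Hepes buffer, after 15 min compound preincubation.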
HT1080NT lethal: kills 2HG-producing HT-1080-NT fibrosarcoma cells. actives 1.6% (n = 360,000). Potency, µM (doses to about 46.1 µM), for inactives: top-dose activity, negative = less viability, usual class: cytotoxic. AID 686970. HT-1080-NT fibrosarcoma viability, CellTiter-Glo ATP luminescence, 48 h;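 note: NT is the 2HG producing partner of a matched IDH1 knockdown line; potency is the fitted concentration of half-maximal effect; 0% = DMSO-treated cells and -100% = media-only wells without cells; nearly all actives have a fitted effect of over 55% in size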
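Fibrosarcoma NT cells, 750 per well in 5% FBS RPMI, were exposed to compound for 48 hours. Viability: CellTiter-Glo luminescence.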
DT40 TDP1 no CPT: qHTS for Inhibitors of human tyrosyl-DNA phosphodiesterase 1 (TDP1): qHTS in cells in absence of CPT. DT40 Tdp1-/- hTDP1 cells, no CPT, ATP luminescence, 48 h. Potency, µM (series often up to 46.2 µM), without a hit: top-dose activity change, negative = growth inhibition, most hits filed as inhibitors. actives 15% (n = 420,000). AID 686978, 2013; note: potency is the fitted concentration of half-maximal effect; nearly all actives have a fitted effect of over 55% in size
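No-CPT arm: Tdp1-/-;hTDP1 DT40 cells (400/well) plus compounds, incubated ≥48 hr at 37 °C. Readout CellTiter-Glo luminescence.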
HT1080 IDH1KD tx: kills HT-1080 cells with IDH1 knockdown. AID 686971. HT-1080 IDH1 knockdown viability, ATP luminescence, 48 h. actives 2% (n = 360,000). Potency, µM (highest dose often 46.1 µM), without a hit: at the top dose activity, negative = toxicity, hits mostly cytotoxic;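 note: potency is the fitted concentration of half-maximal effect; 0% = DMSO wells and -100% = cell-free medium wells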
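Using the IDH1-knockdown HT-1080 line run in the same batch and compound series as the NT line, viability after 48 h at 37 °C was determined by CellTiter-Glo luminescence and expressed as % activity.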
DT40 TDP1 CPT: growth inhibition of DT40 Tdp1-/-;hTDP1 cells with camptothecin (screen for TDP1 inhibitors); Potency, µM (top dose mostly 46.2 µM), for the others: top-dose activity change, negative = growth inhibition, hits mostly inhibitors; chicken DT40 Tdp1-/-;hTDP1 cells + 20 nM CPT, ATP luminescence, 48 h; AID 686979; actives 12% (n = 420,000); note: potency is the fitted concentration of half-maximal effect; nearly all actives have a fitted effect of over 55% in size
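Cell growth measured by CellTiter-Glo luminescence after a minimum 48 h, 37 C compound exposure with 20 nM CPT in Tdp1-knockout DT40 cells stably expressing hTDP1, seeded 400/well; qHTS titration format.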
IL1B secr inh: blocks inflammasome-driven IL-1 beta release | activity change, % at 57.5 µM | THP-1 LPS/ATP IL-1B secretion, AlphaLISA, 16 h; active compounds read low | actives 4.7% (n = 360,000) | AID 743279; in the data active = activity change below about -50%; inconclusive = mostly about -30% to -49%
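THP-1 cells pretreated 1 hr with compounds (up to 57.5 uM final), then stimulated with LPS (250 ng/mL final) plus ATP (1.25 mM final); secreted IL-1B measured by AlphaLISA after 16 hr, decreased signal indicating inhibition.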
* hit, by the source's call; ? = inconclusive; . = no result shown; [ ] = another dose, or the depositor's remark. Many of the other results were omitted from the sample, so hits are more common in it than they were. Unless noted, calls come from the whole dose curve; as a rule, active = well fitted curve in the direction sought with a large enough effect; inconclusive = small, poorly fitted or top-dose-only effect, or another doubt; inactive = no such curve, though single readings can be large; an effect the other way counts as inactive or inconclusive. Unless noted, % is set by controls: 0 for no effect and ±100 for the full control effect.

SMILES | ALOX12 inh | HT1080NT lethal | DT40 TDP1 no CPT | HT1080 IDH1KD tx | DT40 TDP1 CPT | IL1B secr inh
O=C(Nc1cc(C(F)(F)F)ccc1N1CCCCC1)c1ccco1 | 5.9% | 5.8% | ? | 1.2% | -2.4% | -14.9
O=C(CN1C(=O)NC(c2ccc(Cl)cc2)C2=C1COC2=O)Nc1ccc(Cl)cc1F (configuration not stated) | 8.91µM* | . | . | . | . | .
Cn1c(=O)c2c(nc(NCc3ccco3)n2Cc2cccc(Br)c2)n(C)c1=O | -2.3% | . | . | . | . | .
O=C(COc1ccccc1C(=O)NCC1CCCO1)Nc1ccc(Cl)cc1Cl (configuration not stated) | -15.4% | 4.7% | ? | -17.6% | 14.6µM* | 7.4
O=C(COc1cccc(Cl)c1)Nc1cc(S(=O)(=O)N2CCOCC2)ccc1N1CCOCC1 | 0.6% | -1.2% | 18.4µM* | -1.0% | ? | ?
NNC(=S)Nc1ccc(S(=O)(=O)N2CCOCC2)cc1 | -2.1% | 5.3% | 15.4% | -1.8% | -6.8% | 10.1
CCOc1ccc(CNC(=O)CCCn2nc(C)c3c(C)n(-c4ccc(C)cc4)nc3c2=O)cc1 | ? | 6.2% | ? | -4.7% | ? | ?
CC1=NN(C(=O)c2ccco2)C(O)(c2ccccc2)C1 (configuration not stated) | 0.0% | -19.8% | 0.92µM* | -14.0% | 1.03µM* | 5.3
COc1cc(-c2c(NC(=O)c3cccc([N+](=O)[O-])c3)oc3ccccc3c2=O)cc(OC)c1OC | 5.1% | . | . | . | . | .
O=C(CCN1C(=O)/C(=C/c2ccccc2Cl)SC1=S)NC1C=CS(=O)(=O)C1 (configuration not stated) | -15.2% | -3.7% | 23.1µM* | -0.8% | 18.4µM* | -63.4*
CNc1ccc(Br)cc(C(=O)/C=C/c2cc(OC)ccc2OC)c1=O | ? | ? | 10.3µM* | ? | 20.6µM* | -99.4*
COc1ccccc1CNc1nc2cc(-c3ccsc3)sc2c(=O)n1C | -21.1% | -26.8% | ? | ? | ? | 64.4
O=C(Cn1nnc(-c2ccccc2)n1)Nc1ccc2c(c1)OCO2 | 69.4% | -5.0% | -0.7% | -4.3% | -7.8% | -6.6
CCOC(=O)C1(Cc2ccccc2C)CCCN(C(=O)COC)C1 (configuration not stated) | 6.2% | -3.1% | -25.0% | -6.1% | ? | 0.0
O=C(NC1CC1)c1ccccc1OCC1CCCN(C(=O)C2CCCC2)C1 (configuration not stated) | 20.8% | . | . | . | . | .
COc1cccc(NC(=O)c2cc(-c3ccncc3)nc3c(C)cc(C)cc23)c1 | 16.4% | -17.9% | 23.1µM* | ? | ? | 71.6
O=c1c(-c2ccc(F)cc2)nc2cncnc2n1Cc1ccc(F)cc1 | 0.0% | . | -4.4% | . | -7.8% | .
COc1cccc(NC(=O)C(Sc2nnc(-c3ccco3)o2)c2ccccc2)c1 (configuration not stated) | -29.4% | . | . | . | . | .
CN(C(=O)C1CCCN(c2ncnc3c2nc2n3CCCCC2)C1)c1ccccc1F (configuration not stated) | -2.7% | . | 11.6µM* | . | 23.1µM* | .
COC(=O)c1ccccc1NC(=O)C1CCCN(S(=O)(=O)c2ccc(OC)cc2)C1 (configuration not stated) | -13.7% | 1.3% | 11.6µM* | 0.6% | 18.4µM* | 8.7
COc1ccc(S(=O)(=O)c2cn(Cc3ccccc3)c3ccc(OC)cc3c2=O)cc1 | -24.8% | . | 25.9µM* | . | 11.6µM* | .
O=C(Nc1ccccc1F)C(Cc1ccccc1)n1cccc1 (configuration not stated) | ? | . | 14.6µM* | . | ? | .
Cn1c(CSCc2ccc(Cl)cc2)nnc1SCC(=O)Nc1nccs1 | -28.6% | -13.8% | ? | -10.1% | ? | -2.0
CCOc1ccc(/C=C(/C#N)C(=O)Nc2cccc3ncccc23)cc1 | -19.5% | . | . | . | . | .
Cc1cccc(NC(=S)NNC(=O)CCn2cc(C)cn2)c1 | 12.8% | 1.26µM* | -3.2% | 2.82µM* | 3.1% | -13.8
SMILES | ALOX12 inh | HT1080NT lethal | DT40 TDP1 no CPT | HT1080 IDH1KD tx | DT40 TDP1 CPT | IL1B secr inh
C[C@@H]1CN([C@@H](C)CO)C(=O)c2cc(NC(=O)c3ccccc3)ccc2O[C@@H](C)CCCCO[C@@H]1CN(C)S(=O)(=O)c1ccc(F)cc1 | -6.8% | -5.7% | 20.6µM* | -10.0% | ? | -17.9
O=C(COC(=O)c1ccc(NS(=O)(=O)c2cccs2)cc1)NCc1ccco1 | . | 9.2µM* | 2.91µM* | 8.2µM* | 4.11µM* | 7.6
Cc1ccc(CNc2nc3cc(-c4ccccc4)sc3c(=O)n2C)c(C)c1 | -0.2% | -3.2% | -25.3% | 0.0% | 16.4µM* | 7.2
O=C(Nc1nc(-c2ccc(S(=O)(=O)N3CCCC3)cc2)cs1)c1cccs1 | 1.6% | 0.0% | 14.6µM* | -14.2% | ? | ?
c1ccc(-c2nnc3n2N=C(c2ccc4c(c2)OCO4)CS3)nc1 | -6.7% | 12.2% | -8.2% | 3.9% | 5.1% | -20.8
CCc1ccc2c(c1)c(=O)c(S(=O)(=O)c1ccc(F)cc1)cn2CC(=O)Nc1ccc(C)cc1C | -22.8% | . | 6.51µM* | . | ? | .
CCOC(=O)CC(=O)CSc1nc2sc(C)cc2c(=O)n1Cc1ccco1 | -2.5% | 3.5% | 23.1µM* | -3.5% | 16.4µM* | 12.2
O=C(Nc1cccc(Cl)c1)c1cc(-c2ccccc2)on1 | -2.4% | . | -5.0% | . | -20.0% | .
O=c1c2oc3ccccc3c2n(Cc2ccc(Cl)cc2)c(=O)n1Cc1ccc2c(c1)OCO2 | -6.6% | . | -29.6% | . | -20.4% | .
C#Cc1cccc(Nc2ncnc3cc(OCCOC)c(OCCOC)cc23)c1 | -19.4%[22.9 µM] | . | 13.3µM* | . | ? | .
O=C(NC1CCCCC1)C(c1ccc(F)cc1)N(Cc1ccco1)C(=O)CN1C(=O)c2ccccc2S1(=O)=O (configuration not stated) | 1.5% | -1.8% | 18.4µM* | -1.2% | ? | -2.9
O=C(Cc1ccc(F)cc1)N1CCC2(CC1)NC(=O)N(c1ccccc1Cl)N2 | 1.26µM* | . | . | . | . | .
COc1cc(/C=C2/SC(=S)NC2=O)ccc1OS(=O)(=O)c1ccc(C)cc1 | . | ? | 14.6µM* | ? | ? | -53.0*
CCc1nc2cc(N3CCC(C(=O)NCc4cc(F)cc(F)c4)CC3)cnc2nc1CC | 10.8% | . | . | . | . | .
COc1ccc(C(=O)NCC2c3cc(OC)c(OC)cc3CCN2C(=O)Nc2cccc(C)c2)cc1 (configuration not stated) | 30.2% | . | . | . | . | .
O=C(Nc1ccccc1O)C(c1ccccc1)c1ccccc1 | -37.5% | ? | 7.31µM* | -16.4% | ? | -63.5*
Cc1ccc(C)c(NS(=O)(=O)c2ccc(OCC(=O)NCc3ccco3)cc2)c1 | 13.9% | 6.2% | 23.1µM* | 11.7% | ? | 8.8
COc1ccc(OC)c(NC(=O)CN2C(=O)NC(c3ccc(Cl)cc3)C3=C2COC3=O)c1 (configuration not stated) | 9.0% | . | . | . | . | .
Cc1nn(-c2ccc3ccccc3c2)c(=O)c2ccccc12 | -1.9% | -4.3% | 16.4µM* | -18.4% | ? | 44.4
